# Compound activity deposited in PubChem BioAssay by Broad Institute.
# The entries come from a sample that favours hits as a whole.
# Tg IFNy HTS: T. gondii growth inhibition with IFN-gamma, primary screen, cell-based. Toxoplasma gondii growth in IFN-gamma-treated host cells; active compounds read low. activity change, negative = inhibition, % (test concentration not listed). actives 3.8% (n = 69,000). AID 1259416, 2018; in the data active = activity change below about -70%, passing the limit was not always enough;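 also: host cells are HeLa cells infected with Toxoplasma gondii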
# Numbers without * were called inactive; i = inactive; ! = not active in a repeat.
SMILES,Tg IFNy HTS
CCOCc1cc(-c2nccn2-c2cccnc2)ccc1OC,-3
CC1(C)CC[C@]2(C(=O)O)CC[C@]3(C)C(=CCC4[C@@]5(C)CC[C@H](O)[C@@](C)(CO)C5CC[C@]43C)C2C1 (some centres undefined),7
O=C(c1ccncc1)N1CCc2c([nH]c3ccccc23)C1c1ccc(Cl)cc1 (centres undefined),-88*
CCC1CN(C(=O)CCc2n[nH]c(C)c2C)CCN1C(C)C (centres undefined),1
COc1ccc(-c2nc3c(s2)CN(S(=O)(=O)c2ccc(C)cc2)CC3)cc1OC,-87*
Cc1oc(-c2ccc(C(=O)NC3CCCCCC3)cc2)nc1CN1CCc2ccccc21,-93*
COc1cc(CN2[C@@H]3CC[C@H]2CNC(=O)C3)cc2c1OCO2,3
CN(C)CCNC(=O)Cn1ncc2c(N3CCN(c4ccccn4)CC3)ncnc21,-10
Cc1nc(OCC(=O)Nc2ccc(Br)cc2)c2ccccc2n1,-7
COc1ccc(C(=O)N(Cc2cccc(F)c2)C2(C(=O)NCc3ccccc3)CCN(C(C)=O)CC2)cc1,-53
CC(=O)N1CCC2(CCOCC2NC(=O)c2ccccc2)CC1 (centres undefined),-93*
CC(NC(=O)c1cccc(-n2cccn2)c1)c1nnc2n1CCNCC2 (centres undefined),-3
C=CCN1C(=O)CCC12CCN(Cc1c(C)noc1C)CC2,9
COCC(c1ccccn1)N(C)Cc1ncc[nH]1 (centres undefined),0
Cc1cnn(Cc2cccc(Cl)c2)c1NC(=O)CN1CCOC1=O,79
Cc1ccc(O)c(C(=O)N2CC[C@H](O)[C@@H](O)C2)c1,6
COCC(=O)N1C[C@H](C)[C@@H](OC)CN(C)C(=O)c2ccc(NC(=O)Nc3cccc(F)c3)cc2OC[C@@H]1C,-35
C[C@@H]1CN(CCC(=O)N2CCC3(CCN(C)CC3)C2)C[C@H](C)O1,2
O=C(N(Cc1nc2ccccc2c(=O)[nH]1)Cc1cccs1)C12CC3CC(CC(C3)C1)C2,-41
CCN(CC)S(=O)(=O)N1CCN(S(=O)(=O)Cc2cc(F)cc(F)c2)CC1,0
COc1cccc(CNC(=O)c2cc3c(s2)CCN3C(=O)c2ccc(F)cc2)c1,-87*
CO[C@H]1CN(C)C(=O)c2cc(NC(=O)c3cnccn3)ccc2OC[C@@H](C)NC[C@@H]1C,0
COc1ccc(-c2[nH]ncc2CN(CCN(C)C)Cc2cccnc2)cc1,-26
Cc1cccc(NC(=O)CSc2sc3c(O)cc(=O)[nH]c3c2C#N)c1,262
NC(=O)N1Cc2nccn2CC(COc2cccnc2)C1 (centres undefined),-100*
SMILES,Tg IFNy HTS
COC(=O)C1=C(C)NC(C)=C(C(=O)NCCCN2CCC(c3ccccc3)(c3ccccc3)CC2)C1c1ccc([N+](=O)[O-])cc1 (centres undefined),-76*
Cc1sc2ncnc(Oc3ccc(OCc4ccccc4)cc3)c2c1C,-101*
Cc1cccc(NC(=O)C(=O)NCCc2csc(-c3ccc(F)cc3)n2)c1,-38
Cc1ccccc1-c1nc(CN(C)S(=O)(=O)c2ccc(Cl)cc2)c(C)o1,16
O=c1c(Cl)c(-n2cccn2)cnn1-c1ccc(Cl)cc1Cl,56
COc1ccc(-c2nnc(-c3nc(NCc4ccc(C)cc4)c4ccccc4n3)o2)cc1,-4
CN(Cc1ccc2[nH]ccc2c1)Cc1cnn(-c2ccccc2)c1,-6
COc1cc(NC(=O)CSCC(=O)O)c(C(=O)O)cc1OC,55
CCC(NCC(=O)NCc1ccccc1F)c1nc(C)no1 (centres undefined),1
O=C(NCc1ccco1)c1c(O)c2cccnc2n(-c2cccc(F)c2)c1=O,183
COc1ccc2c(c1)C=C(CN1CCCC(c3ccc(-c4cnn(C)c4)cn3)C1)CO2 (centres undefined),42
O=C(CN1C(=O)CCc2cc(Br)ccc21)N1CCN(c2ccccc2)CC1,-43
CCN1C(=O)N(Cc2cc(OC)c(OC)c(OC)c2)c2cccnc2N1CC,17
CCOCC1c2c(cnn2C)CCN1S(=O)(=O)Cc1ccccc1 (centres undefined),4
Cc1ccc(NC(=O)CC(=O)NC(C)c2cnn(C)c2)cc1 (centres undefined),-4
O=C(NCc1ccc(-c2ccc(F)cc2F)o1)Nc1ccc(Cl)cc1,-69
N#C/C(=C\c1ccc(O)c(O)c1)C(=O)NC1CCC(CC2CCC(NC(=O)/C(C#N)=C/c3ccc(O)c(O)c3)CC2)CC1 (centres undefined),-80*
CC1(C)CC[C@]2(C(=O)O)CC[C@]3(C)C(=CCC4[C@@]5(C)CC[C@@H](O)C(C)(C)C5CC[C@]43C)C2C1 (some centres undefined),-58
CCN(CC)C(=O)c1nc(-c2ccc(C)cc2)n2c1CCCCC2,-32
Cc1ccc(C(=O)NC(=S)NCCCN2CCOCC2)cc1,-2
Cc1noc(CCC(=O)N2CCCC(N(C)S(=O)(=O)c3cccc(F)c3)CC2)n1 (centres undefined),-22
COc1ccc(-c2nc(C)c(CCNS(=O)(=O)c3cc(Cl)ccc3Cl)s2)cc1,410
Cn1ccnc1CN1CCC2(CC1)CN(CC#N)c1ccccc12,-3
c1cc2c(cc1-c1csc(-c3ccc4c(c3)OCCO4)n1)OCCO2,58
COCCC(=O)N1CCN(Cc2csc(C)n2)c2ncccc2C1,4
SMILES,Tg IFNy HTS
Cc1onc(-c2c(Cl)cccc2Cl)c1-c1nnc(NC(=O)c2ccco2)s1,-61
Cc1ccc(S(=O)(=O)N2CCN(CCCc3ccccc3)CC2)cc1,-47
Cn1ccnc1CN1C[C@@H](c2ccccc2)[C@@]2(CCNC2=O)C1,i
O=C1CCCN1CC1CN(C(=O)c2ccccn2)Cc2nccn2C1 (centres undefined),-98*
COc1cccc(NC(=O)Nc2ccc3c(c2)C(=O)N(C)C[C@@H](OC)[C@@H](C)CN[C@H](C)CO3)c1,-26
Nc1nc(Cl)nc2c1ncn2[C@@H]1O[C@H](CO)[C@@H](O)[C@H]1O,-16
O=C(c1ccoc1)N1CCN(CC2CC2)c2ncccc2C1,i
c1csc(-c2nc(N3CCCCC3)ncc2-c2ccncc2)c1,-98*
COc1ccc(-n2c(C)c3c(OC)cccc(=O)c3c2C)cc1,-6
Cn1cc(CNCC2CCN(c3ncc(C(=O)NO)cn3)CC2)c2ccccc21,-79*
CCn1ncc(S(=O)(=O)N2CCC[C@@H]2Cn2nnc(-c3ccncc3)n2)c1C,-39
CCc1ccc(NC(=O)C2=C(C)C(=O)OC23CCN(CC)CC3)cc1,i
O=C(Nc1cccc(F)c1)c1c(O)c2cccnc2n(-c2ccccc2)c1=O,10
Cc1ccc(NCn2c(=S)oc3ccc(Cl)cc32)c(C)c1,45
CCN1c2cc(C)ccc2-n2cccc2C12CCN(C(=O)Nc1cccc(Br)c1)CC2,-84*
CC(=O)Nc1ccc(Cl)c(C(=O)N(C)C2CCOC(C)(C)C2)c1 (centres undefined),6
CCN(Cc1ccncc1)C(=O)CCNC(=O)c1ccc(F)cc1,75
CN(C)CCNC(=O)c1c2c(NCc3cccnc3)ncnc2n2ccccc12,-15
Cc1cc(OC(C(=O)O)c2ccccc2)c2c(C)c(Cc3ccccc3)c(=O)oc2c1 (centres undefined),8
OC[C@H]1O[C@@H](n2cnc3c(Nc4ccccc4)ncnc32)[C@H](O)[C@@H]1O,-83*
CSc1cccc(NC(=S)N2CCCCC2CCN2CCOCC2)c1 (centres undefined),15
CN(C)Cc1cn2c(n1)CN(C(=O)Cc1cccs1)CC2,1
